# SENP8 block-1: inhibitors of human SENP8 protease; inhibition, % at 20 µM; actives 0.64% (n = 360,000); AID 602440; Q96LD8; recombinant SENP8, Nedd8 substrate fluorescence; in the data active means inhibition mostly above about 40%, no sharp cut-off; inactive means mostly below about 27%
# SENP6 block: inhibitors of human SENP6 protease; Q9GZR1; Recombinant SENP6 catalytic domain, aminoluciferin luminescence; inhibition, % at 10 µM; actives 1.8% (n = 330,000); AID 2599;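 active means inhibition above about 50% at the single tested dose, limit read from the data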;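 further: plate controls were DMSO wells with enzyme for no effect and DMSO wells lacking enzyme for full effect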
# HSP90 refold inh: inhibitors of HSP90 luciferase refolding in rabbit reticulocyte lysate; actives 0.91% (n = 290,000); luciferase refolding luminescence, 3 h; AID 1789; inhibition, % at 5.6 µM;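 active means inhibition above the screen-wide mean plus 3 SD, computed separately per campaign, cut at about 16% in these data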;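 further: 0% = DMSO wells and 100% = 60 µM geldanamycin wells; inhibitors lower the luminescence because luciferase stays unfolded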
# LGR2 antag: inhibitors of bursicon-induced Drosophila LGR2 receptor cAMP signaling. actives 0.35% (n = 380,000). AID 720647. HEK293 LGR2, CRE-luciferase, bursicon-stimulated, 4 h. inhibition, % at 9.99 µM;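 active means drop in luminescence signal, shown as inhibition above about 50% in the replicate tests, limit read from the data, passing the limit was not always enough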;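 further: agonist challenge used bursicon conditioned medium at about half maximal strength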
# SENP8 block-2: inhibitors of human SENP8 protease; actives 1.2% (n = 330,000); AID 2540; Q96LD8; inhibition, % at 10 µM; purified SENP8, Z-RLRGG-aminoluciferin cleavage, luminescence; in the data active means inhibition above about 50%
# SENP7 block: SENP7 protease inhibition; Q9BQF6; recombinant SENP7, Z-RLRGG-aminoluciferin luminescence, 40 min; inhibition, % at 5 µM; actives 1.5% (n = 330,000); AID 434973;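 active means inhibition above about 50% at the single test dose, limit read from the data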;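 further: plate controls were DMSO with enzyme for no effect and no enzyme buffer wells for full effect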
# Target sequence (Q9BQF6 706-1050 limits assumed): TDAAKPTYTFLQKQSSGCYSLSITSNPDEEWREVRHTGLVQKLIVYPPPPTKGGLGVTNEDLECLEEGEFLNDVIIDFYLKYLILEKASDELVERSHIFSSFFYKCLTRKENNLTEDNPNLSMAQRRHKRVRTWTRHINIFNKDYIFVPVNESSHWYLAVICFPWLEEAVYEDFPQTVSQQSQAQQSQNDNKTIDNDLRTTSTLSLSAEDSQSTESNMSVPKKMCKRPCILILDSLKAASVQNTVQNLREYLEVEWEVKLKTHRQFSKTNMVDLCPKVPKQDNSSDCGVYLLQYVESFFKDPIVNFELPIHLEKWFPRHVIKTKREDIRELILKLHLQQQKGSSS
# SENP8 conf: confirmation of human SENP8 protease inhibitors; inhibition, % at 12.5 µM; AID 488912; actives 40% (n = 6,200); Recombinant SENP8, Z-RLRGG-aminoluciferin luminescence, 60 min; shares compounds with SENP7 block;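 active means mean inhibition across replicates above about 50%, limit read from the data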
# SENP6 confirm: human SENP6 inhibition, confirmed; recombinant SENP6, Z-RLRGG-aminoluciferin luminescence; actives 58% (n = 6,200); inhibition, % at 12.5 µM; shares compounds with SENP7 block
# SENP7 conf: confirmation of human SENP7 protease inhibitors; recombinant SENP7, Z-RLRGG-aminoluciferin luminescence, 40 min; actives 69% (n = 6,200); shares compounds with SENP7 block; inhibition, % at 12.5 µM
# Casp3 select: inhibits human caspase-3 in SENP selectivity test; shares compounds with SENP7 block; inhibition, % at 12.5 µM; purified caspase-3, Z-DEVD-aminoluciferin luminescence, 60 min; actives 60% (n = 6,200); AID 488918;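 active means mean inhibition above about 50%, limit read from the data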;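 further: plate controls were enzyme with DMSO for no effect and wells without caspase-3 for full effect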
# SENP luc ctr: luminescence interference (SENP counter-screen). shares compounds with SENP7 block. Pre-incubated SENP8/Z-RLRGG-aminoluciferin, luciferase luminescence interference. inhibition, % at 12.5 µM. actives 39% (n = 6,200);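 active means mean inhibition above about 50% when retested at one dose, limit read from the data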;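 further: plate controls were DMSO wells with completed reaction for no effect and substrate without enzyme for full effect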
# * marks the source's active call; other numbers are inactive results; . = no result given. Shown are actives, neighbours in structure and some others; about 2.3% of the full set was active somewhere.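 How the source made its calls, unless noted: active means mean inhibition above about 50% in the one-dose retest (limit read from the data); inactive means the rest.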
SMILES,SENP8 block-1,SENP6 block,HSP90 refold inh,LGR2 antag,SENP8 block-2,SENP7 block,SENP8 conf,SENP6 confirm,SENP7 conf,Casp3 select,SENP luc ctr
COc1cc2nc(Nc3ccc(F)cc3)nc(N)c2cc1OC,-320.9,63.3*,0.8,-9.6,50.6*,67.2*,65.5*,63.0*,89.5*,60.9*,70.4*
O=C(Nc1cccc(F)c1)c1ccc2c(c1)OCCO2,2.5,89.0*,10.3,-68.6,87.1*,93.2*,-3.7,87.5*,99.2*,89.7*,88.9*
CN(Cc1cnn(C)c1)Cc1nc(Cc2ccccc2Cl)no1,7.6,4.7,0.9,-7.2,-0.3,-3.6,.,.,.,.,.
COc1ccc2nc(NC(=O)c3cc(C)oc3C)sc2c1,-83.1,88.4*,2.4,.,89.9*,101.2*,-19.5,93.5*,102.3*,95.5*,63.2*
O=C(O)c1ccc(/C=C/c2nc3ccccc3c(=O)[nH]2)cc1,-96.6,97.4*,-2.0,-28.1,94.9*,99.7*,96.7*,97.5*,101.9*,97.7*,55.5*
CN=c1scc(C)n1/N=C/c1ccc2c(c1)OCO2,-23.5,98.3*,10.9,.,88.1*,97.0*,95.0*,95.6*,101.7*,94.7*,48.4
Cc1ccccc1N=CC1=C(O)c2ccccc2C1=O,40.1*,98.1*,9.7,100.9*,92.6*,102.2*,94.4*,97.7*,102.4*,97.3*,54.3*
Oc1ccc(F)cc1-c1cc(-c2ccc3c(c2)OCCO3)n[nH]1,10.7,87.7*,-4.0,.,84.4*,75.5*,87.5*,88.1*,100.1*,58.9*,56.7*
Cc1cc(N/N=C/c2ccccc2Br)nc2ccccc12,-97.7,-1.1,4.3,-13.2,-17.2,-8.7,.,.,.,.,.
C[C@H]1CN([C@@H](C)CO)C(=O)Cc2cc(N(C)C)ccc2O[C@H]1CN(C)C(=O)Nc1cccc2ccccc12,.,.,.,4.0,.,.,.,.,.,.,.
COc1ccc(NC(=O)Nc2cccc3c2O[C@H](CN(C)S(=O)(=O)c2cn(C)cn2)[C@H](C)CN([C@H](C)CO)C3=O)cc1,.,.,.,-7.4,.,.,.,.,.,.,.
C/C(=N\Nc1cccc2cccnc12)c1ccccc1O,-6.5,82.2*,-1.2,-46.4,77.0*,88.1*,6.7,18.0,21.5,25.0,3.1
COCCNC(=O)C[C@H]1CC[C@H]2[C@@H](COc3ccc(NC(=O)c4cnccn4)cc3C(=O)N2C)O1,.,.,.,2.0,.,.,.,.,.,.,.
O=C(/C=C/c1cccs1)Nc1ccncc1,8.8,26.7,-4.0,-14.5,10.0,18.6,.,.,.,.,.
CC(C)Cc1cc(C(=O)Nc2cccnc2)no1,6.2,47.6,8.3,.,31.5,52.3*,45.3,42.6,76.4*,79.1*,54.6*
O=C(N/N=C/c1ccc2c(c1)OCO2)c1ccc2c(c1)OCCO2,-75.4,-20.8,-1.2,5.5,-14.3,0.7,.,.,.,.,.
O=C(/C=C/c1ccco1)Nc1ccccc1C(=O)O,-9.9,93.0*,7.3,-8.1,88.2*,82.5*,93.3*,93.7*,100.6*,96.9*,93.4*
N#C/C(=C/c1ccco1)c1nc2ccccc2s1,-9.5,38.5,2.3,-47.5,85.8*,77.8*,81.8*,86.5*,95.0*,85.2*,54.9*
O=C(NN=c1c(=O)c2ccccc2c1=O)c1ccccc1,69.3*,75.8*,4.5,4.6,71.2*,83.8*,-15.6,70.9*,19.3,-2.6,3.0
O=C(Nc1cccc(-c2ccc(N3CCOCC3)nn2)c1)c1ccccc1Cl,-7.2,23.5,.,-62.4,5.5,26.2,.,.,.,.,.
O=C(Nc1ccc(F)cc1)Oc1ccc[nH]c1=O,27.3,42.8,2.5,-26.9,-3.9,53.1*,4.1,4.6,22.3,18.8,21.0

# Bioassay records: PubChem, several laboratories
